Assay [1] can be described thus: AP1 Signaling Pathway (AID 357).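 Also: ME-180 reporter cells stimulated with EGF at its EC50 level; % is scaled to controls: 0 for no effect and ±100 for the full control effect.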 The note with it: ME-180 AP-1-bla reporter, EGF-induced, beta-lactamase ratio, 5 h. The procedure, abridged:
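Read-out was the 460nm/530nm emission ratio (excitation 405nm) after CCF4 loading for 2.5 hours at room temperature. Cells carried an AP-1-driven beta-lactamase reporter, were stimulated with EC50 EGF plus compound for 5 hours, and AC50 values came from titrations.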

In assay [2] the target is Cytochrome P450 1A2 (Homo sapiens) (UniProt P05177). Nature of the assay: p450-cyp1a2 (AID 410; calls by dose curve; also: potency is read from the fitted curve at half-maximal effect;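 as to activity change, negative = inhibition: -100% = full effect of reference inhibitor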). As to conditions: recombinant CYP1A2, luciferin-ME demethylation, luminescence; series mostly up to 57 µM. A digest of the protocol: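 Read-out is luminescence from luciferin produced by CYP1A2 demethylation of Luciferin-ME (100uM, at Km). Detection reagent stopped the 60 min NADPH-dependent reaction; signals were normalized to 57 uM furafylline.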
Chain of Cytochrome P450 1A2 (Homo sapiens) (P05177 whole entry, looked up): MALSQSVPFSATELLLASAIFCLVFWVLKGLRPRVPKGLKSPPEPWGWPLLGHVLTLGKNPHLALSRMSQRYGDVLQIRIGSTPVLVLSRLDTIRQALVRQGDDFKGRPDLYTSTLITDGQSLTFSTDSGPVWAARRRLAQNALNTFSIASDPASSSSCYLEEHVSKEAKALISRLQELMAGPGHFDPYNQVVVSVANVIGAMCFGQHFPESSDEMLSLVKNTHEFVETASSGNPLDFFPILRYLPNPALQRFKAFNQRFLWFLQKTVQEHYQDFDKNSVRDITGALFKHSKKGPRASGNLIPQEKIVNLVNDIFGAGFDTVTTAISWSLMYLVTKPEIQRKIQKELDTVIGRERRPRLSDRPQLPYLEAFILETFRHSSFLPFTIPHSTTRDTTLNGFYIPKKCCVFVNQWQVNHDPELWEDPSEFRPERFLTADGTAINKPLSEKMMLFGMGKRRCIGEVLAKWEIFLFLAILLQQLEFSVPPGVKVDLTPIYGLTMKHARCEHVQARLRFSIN

Assay [3] is described as follows: Stat Signaling Pathway (AID 446).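 Also: ME-180 cervical cancer cells given 40 pM IL-6 alongside compound; SIE-controlled beta-lactamase reporter measured as 460/530 nm FRET emission ratio; % is scaled to controls: 0 for no effect and ±100 for the full control effect.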 The note with it: ME-180 (cervical carcinoma) SIE beta-lactamase reporter, IL-6 stimulated, 5 h. The procedure, abridged:
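Overnight-plated ME-180 cells bearing a STAT Inducible Element beta-lactamase reporter; 5 h co-exposure to compound and 40 pM IL-6; values normalized to 300 pM IL-6 and 125 nM JAK inhibitor controls.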

In assay [4] the target is Glucocorticoid receptor (Homo sapiens) (UniProt P04150). Kind of assay: GR-GFP Redistribution (AID 450;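 active = compounds whose dose series gives a full or clear partial fitted curve of increased nuclear translocation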; also: potency is read from the fitted curve at half-maximal effect). As to conditions: U2OS GR-GFP nuclear translocation, laser cytometry, 2 h.
Chain of Glucocorticoid receptor (Homo sapiens) (P04150 whole entry, looked up, the tested form may be a part): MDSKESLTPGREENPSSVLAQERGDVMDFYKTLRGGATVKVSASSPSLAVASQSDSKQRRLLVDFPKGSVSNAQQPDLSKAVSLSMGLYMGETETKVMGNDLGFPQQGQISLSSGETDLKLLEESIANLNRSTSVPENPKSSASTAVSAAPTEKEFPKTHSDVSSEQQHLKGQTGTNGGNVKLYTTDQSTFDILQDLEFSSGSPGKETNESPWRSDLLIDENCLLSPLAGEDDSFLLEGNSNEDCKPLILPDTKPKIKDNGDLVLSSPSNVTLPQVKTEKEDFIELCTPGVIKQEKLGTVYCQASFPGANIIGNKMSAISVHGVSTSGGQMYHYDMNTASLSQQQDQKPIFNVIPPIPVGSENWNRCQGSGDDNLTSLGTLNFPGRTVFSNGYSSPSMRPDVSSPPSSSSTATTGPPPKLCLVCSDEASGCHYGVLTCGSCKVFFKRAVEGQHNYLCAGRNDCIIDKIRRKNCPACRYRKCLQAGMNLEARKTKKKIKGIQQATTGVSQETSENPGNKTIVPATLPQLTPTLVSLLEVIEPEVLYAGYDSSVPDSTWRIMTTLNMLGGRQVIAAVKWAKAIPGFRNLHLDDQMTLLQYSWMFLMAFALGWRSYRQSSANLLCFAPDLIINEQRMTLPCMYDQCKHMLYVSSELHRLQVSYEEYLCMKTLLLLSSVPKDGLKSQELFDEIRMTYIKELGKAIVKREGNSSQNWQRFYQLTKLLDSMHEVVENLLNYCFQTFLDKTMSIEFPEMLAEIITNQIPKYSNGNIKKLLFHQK
Assay [5] deals with Mitogen-activated protein kinase 10 (Mus musculus) (UniProt Q61831). Kind of assay: JNK3 AlphaScreen Assay (AID 530).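 Also: kinase came from lysate of stimulated human HepG2 cells; signal reports phosphorylation of biotinylated GST-cJun 1-79 at Ser73 with 10 µM ATP; % is scaled to controls: 0 for no effect and ±100 for the full control effect.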 The note with it: JNK3 lysate, c-Jun phosphorylation; series mostly up to 57.1 µM. The procedure, abridged: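 HepG2 lysate (IL-1b/TNFa pre-activated) + biotin-GST-cJun 1-79 + anti-pSer73 cJun; cpd titration, 15 min RT; ATP 10 uM start; Tris pH 7.6, MgCl2, DTT, vanadate; beads in EDTA buffer; AlphaScreen.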

For assay [6], the target named is Glucocorticoid receptor (Homo sapiens) (UniProt P04150). Kind of assay: GR-EFC Redistribution (AID 451; calls by dose curve; also: potency is read from the fitted curve at half-maximal effect). The note with it: CHO-K1 GR-EFC translocation, beta-gal luminescence, 2 h. The procedure, abridged:
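CHO-K1 cells expressing nuclear EA and GR-ED fragments of b-gal; compounds titrated up to 46 uM final, 2 h at 37 C. GR nuclear translocation read as complemented b-gal luminescence after 1 h RT detection.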

A short description of assay [7]: NFAT Signaling Pathway (AID 444).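 Also: carbachol stimulus at about its EC50 of 1 µM final; % is scaled to controls: 0 for no effect and ±100 for the full control effect.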 As to conditions: Jurkat NFAT-bla M1, carbachol, beta-lactamase ratio, 5 h; at 38 µM (top of the series) unless noted. The procedure, abridged:
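Jurkat cells with NFAT-driven β-lactamase reporter and co-expressed M1 receptor, stimulated with carbachol (final 1 uM, ~EC50), compound titration, 5 h at 37 °C. CCF4 loaded 1 h at RT; 460/530 nm ratio gave %activity and AC50.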

A short description of assay [8]: Cell Viability - BJ (AID 421; calls by dose curve;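 also: potency is read from the fitted curve at half-maximal effect; cells exposed to compound for 40 hours at 37 °C before readout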). The note with it: BJ fibroblast viability, qHTS. The procedure, abridged: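 Quantitative HTS: ATP depletion in BJ cells after 40 hr compound exposure in complete culture medium, detected with CellTiter-Glo; AC50 from standard Hill fits.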
(qHTS replaces the single test concentration by a dilution series.)

A short description of assay [9]: Cell Viability - Jurkat (AID 426;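 active = dose-dependent loss of cell ATP signal giving a full or clear fitted curve, ranked by lower potency value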;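 also: potency is read from the fitted curve at half-maximal effect; cells exposed to compound for 40 hours at 37 °C before ATP read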). The note with it: qHTS. A digest of the protocol:
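Cytotoxicity was scored as loss of cellular ATP, measured by luciferase-based luminescence, in Jurkat clone E6-1 cells after 40 h compound treatment; tamoxifen and doxorubicin served as positive controls.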

Assay [10] is described as follows: Cell Viability - Hek293 (AID 427;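 active = compounds whose dose-response curve shows a full or clear partial loss of cell viability, called from curve shape rather than a numeric limit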;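 also: potency is read from the fitted curve at half-maximal effect; cells exposed to compound for 40 hours at 37 °C before reading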). As to conditions: qHTS. The procedure, abridged:
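AC50 values derive from Hill-modelled concentration-response of ATP-based luminescence, normalized between DMSO-only and 100 uM tamoxifen controls. Cells were exposed in complete culture medium for 40 hr at 37 °C before detection.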

Assay [11] is described as follows: Cell Viability - HepG2 (AID 433; calls by dose curve;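 also: potency is read from the fitted curve at half-maximal effect; potency for ATP loss meaning cytotoxicity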). The note with it: qHTS. A digest of the protocol: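 HepG2 hepatocellular carcinoma cells (1500/well) were treated with compounds for 40 h at 37 °C in complete medium; intracellular ATP was read by CellTiter-Glo luminescence. Data were normalized to DMSO and 100 uM tamoxifen, and AC50 came from Hill fits.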
Assay [12] can be described thus: Cell Viability - MRC5 (AID 434; calls by dose curve;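 also: potency is read from the fitted curve at half-maximal effect; potency reflects cytotoxicity seen as loss of intracellular ATP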). The note with it: MRC5 lung fibroblast viability, qHTS. A digest of the protocol: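 ATP luminescence read-out (CellTiter-Glo, 20 min RT) after 40 hr, 37 °C compound exposure of 1500 MRC5 cells/well. Data normalized to DMSO (basal) and 100 uM tamoxifen (100% inhibition); AC50 from standard Hill equation.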
Assay [13] can be described thus: Cell Viability - SK-N-SH (AID 435; calls by dose curve;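 also: potency is read from the fitted curve at half-maximal effect; compound exposure lasted 40 h at 37 °C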). As to conditions: SK-N-SH neuroblastoma cell viability qHTS. The procedure, abridged:
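SK-N-SH human neuroblastoma cells (1500/well) were exposed to compounds in complete medium for 40 h at 37 °C, and intracellular ATP was then measured by CellTiter-Glo luminescence. AC50 was taken from Hill fits, normalized to DMSO and 100 uM tamoxifen.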

Assay [14] can be described thus: Cell Viability - N2a (AID 540; active = well fitted curve in the direction sought with a large enough effect; an effect the other way counts as inactive or inconclusive;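 also: plate controls were DMSO alone for no effect and tamoxifen control for full effect; nearly all actives have a fitted effect of over 45% in size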). As to conditions: N2a mouse neuroblastoma cell viability; activity change, negative = cytotoxicity: at 92.2 µM (top of the series). A digest of the protocol: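 In this qHTS cytotoxicity screen, ATP-dependent luciferase luminescence reports viable N2a cells after a 40 hr compound exposure in complete culture medium. Potencies are AC50 values from standard Hill equation fits.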

Assay [15] is described as follows: Cell Viability - HUV-EC-C (AID 542; active = well fitted curve in the direction sought with a large enough effect; an effect the other way counts as inactive or inconclusive; also: % is scaled to controls: 0 for no effect and ±100 for the full control effect; nearly all actives have a fitted effect of over 35% in size). As to conditions: HUV-EC-C endothelial cell viability, qHTS; series mostly up to 92.2 µM. The procedure, abridged:
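Concentration-dependent ATP loss in HUV-EC-C cells is the measure. Exposure lasts 40 hr at 37 °C; luminescence follows CellTiter-Glo addition, and Hill fits give AC50.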

The nature of assay [16]: Cell Viability - SH-SY5Y (AID 544; active = well fitted curve in the direction sought with a large enough effect; an effect the other way counts as inactive or inconclusive;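 also: 0% = DMSO alone and -100% = 100 µM tamoxifen; nearly all actives have a fitted effect of over 55% in size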). The note with it: SH-SY5Y neuroblastoma cell viability; viability change, negative = cytotoxic: at 92.2 µM (top of the series). A digest of the protocol: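 Quantitative HTS in SH-SY5Y neuroblastoma cells, 40 hr treatment at 37 °C, ATP content by luciferase luminescence; AC50 from Hill fits.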

Where “and” joins values, the source holds several entries; their conditions need not be identical. Identical values can stand only once. Values without a mark were called inactive. Records with an inconclusive call do not appear. Calls of active or inactive are those of the source. Unless noted, calls follow the shape of the dose curve; as a rule, active = well fitted curve in either direction with a large enough effect (not every such curve was filed as active); inconclusive = small, poorly fitted or top-dose-only effect, or another doubt; inactive = flat fitted curve, though single readings scatter.

For `NC[C@@H]1O[C@H](C23CC4CC(CC(C4)C2)C3)Cc2c1ccc(O)c2O`, in assay [1] (at 38 µM (top of the series)), the activity change, negative = inhibition was -6.97%. Further, the Potency entry in assay [2] and in [5] was “inactive” throughout. Also, the activity, negative = inhibition in [3] (at 38 µM (top of the series)) was 0.327%. Further, the Potency in [4] was greater than 46 µM.
Regarding `Cc1cc(NC(=O)Nc2ccc3c(ccn3C)c2)sn1`, the activity change, negative = inhibition in assay [1] (at 38 µM (top of the series)) was -21.3%. Moreover, the Potency in assay [2] was 10 µM (active) and 5.01 µM (active); in assay [4], greater than 46 µM; in [6], greater than 46 µM.
Take `O=c1[nH]c2cc(Cl)c(Cl)cc2[nH]c1=O`: in [1] (at 38 µM (top of the series)), the activity change, negative = inhibition was -8.09%. The activity, negative = inhibition in assay [3] (at 38 µM (top of the series)) is -0.584%. In addition, the Potency in assay [4] and in [6] was greater than 46 µM each time.
For `Cc1ccc(C(=O)c2ccc(CC(=O)O)n2C)cc1`, the activity change, negative = inhibition in [1] (at 17.2 µM (top of the series)) was 6.83%. For the same compound, the Potency entry in assay [2] and in [5] was “inactive” throughout. Moreover, the activity, negative = inhibition in [3] (at 17.2 µM (top of the series)) was -8.7%.
As to `N.N.O=C(O)C1(C(=O)O)CCC1.[Pt]`, the results for the activity change, negative = inhibition in assay [1] (at 38 µM (top of the series)) and in assay [7] were -8.77% and 13.9%, respectively. Besides, the Potency entry in [5] was “inactive”.
Regarding `Nc1ccc(C(=O)O)c(O)c1`, the activity change, negative = inhibition in [1] (at 17.2 µM (top of the series)) was 2.89% and -3.6%; in assay [7] it was 10.1% [at 17.2 µM] and -5.83% [at 17.2 µM]. Moreover, in [3] (at 17.2 µM (top of the series)), the activity, negative = inhibition is 7.35% and -0.89%. In addition, the Potency in assay [4] is greater than 20.6 µM.
Take `c1ccc(-c2ccccn2)nc1`: the activity change, negative = inhibition in [1] (at 38 µM (top of the series)) was 11.7%. Further, the Potency in assay [2] was 25.1 µM (active); in assay [4], greater than 46 µM. In [3] (at 38 µM (top of the series)), the activity, negative = inhibition is 6.11%. In addition, the Potency entry in [5] is “inactive”.
For the compound `Cc1c(N)c(=O)n(-c2ccccc2)n1C`, the results for the activity change, negative = inhibition in assay [1] (at 17.2 µM (top of the series)) and in [7] were 7.65% and -9.93% [at 17.2 µM], respectively. In [3] (at 17.2 µM (top of the series)), the activity, negative = inhibition is 3.23%. Also, the Potency in [4] was greater than 20.6 µM. For the same compound, the Potency entry in assay [5] is “inactive”.
For the compound `CCCSc1ccc2nc(NC(=O)OC)[nH]c2c1`, in assay [1] (at 17.2 µM (top of the series)), the activity change, negative = inhibition was 11.3% and 5.12%. In addition, the Potency is 0.398 µM (active) in assay [2] and greater than 20.6 µM in assay [4]. For the same compound, the activity, negative = inhibition in assay [3] (at 17.2 µM (top of the series)) was -7.64% and -2.74%. For the same compound, the Potency entry in assay [5] is “inactive”.
With `CN(C)C(N)=NCCC[C@H](N)C(=O)O`, the activity change, negative = inhibition in assay [1] (at 38 µM (top of the series)) is 3.1%. In addition, the Potency entry in assay [2] and in assay [5] was “inactive” throughout. In [3] (at 38 µM (top of the series)), the activity, negative = inhibition was -11.7%. The Potency in assay [4] is greater than 46 µM.
In the case of `OC[C@H]1O[C@@H](n2cnc3c(Nc4ccccc4)ncnc32)[C@H](O)[C@@H]1O`, the activity change, negative = inhibition is 0.891% in assay [1] (at 17.2 µM (top of the series)) and 4.47% [at 17.2 µM] in assay [7]. Moreover, in [3] (at 17.2 µM (top of the series)), the activity, negative = inhibition is 17.7%. The Potency in [4] was greater than 20.6 µM.
As to `CN1CCc2ccccc2Cc2[nH]c3ccccc3c2CC1`, the activity change, negative = inhibition in [1] (at 38 µM (top of the series)) was 8.89%. Further, the activity, negative = inhibition in assay [3] (at 38 µM (top of the series)) is -13.2%. In addition, the Potency in assay [4] and in assay [6] was greater than 46 µM each time. In addition, the Potency entry in assay [5] is “inactive”.
`O=c1cc(-c2ccccc2)oc2ccccc12`: the Potency in [8], in [9], in [10], in assay [11], in assay [12] and in assay [13] was greater than 92 µM each time. In addition, the Potency entry in [5], in assay [14], in [15] and in assay [16] was “inactive” throughout.

Values taken from PubChem BioAssay (NCATS).
